Screening data from PubChem BioAssay.
In the library only some 2.5% were active in any assay of this set; here they are far more common.
Cruzain noTriton: qHTS Assay for Promiscuous and Specific Inhibitors of Cruzain (without detergent). Cruzipain (Trypanosoma cruzi), P25779. hit rate 2.3% among 200,000. purified cruzain, Z-FR-AMC fluorescence, no detergent. Potency, µM, for the others: max response, negative = inhibition, actives largely listed as inhibitors. AID 1476, 2009;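 further: plate controls were enzyme without inhibitor for no effect and buffer without enzyme for full effect; nearly all actives have a fitted effect of over 40% in size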
Target sequence (P25779 123-467 limits assumed): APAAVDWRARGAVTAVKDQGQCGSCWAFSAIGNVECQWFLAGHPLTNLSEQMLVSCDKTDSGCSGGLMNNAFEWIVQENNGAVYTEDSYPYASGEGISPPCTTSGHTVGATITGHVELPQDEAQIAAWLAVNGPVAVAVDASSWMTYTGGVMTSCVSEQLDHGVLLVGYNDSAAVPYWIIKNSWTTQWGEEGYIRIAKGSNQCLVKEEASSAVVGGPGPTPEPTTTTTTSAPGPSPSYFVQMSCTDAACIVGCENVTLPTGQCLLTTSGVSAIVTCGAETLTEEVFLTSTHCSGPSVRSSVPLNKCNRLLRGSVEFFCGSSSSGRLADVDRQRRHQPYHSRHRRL
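Detergent-free condition (0.00005% Triton X-100) in acetate buffer pH 5.5 with DTT. 1.5 nM enzyme and compound were pre-mixed 15 min, then 2 uM Z-FR-AMC substrate added; reaction progress from fluorescence change between first and third reads (60 s).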
Cruzain Triton: qHTS Assay for Promiscuous and Specific Inhibitors of Cruzain (with detergent); Cruzipain (Trypanosoma cruzi), P25779; purified cruzain, Z-FR-AMC fluorescence, 0.01% Triton; Potency, µM, without a hit: max response, negative = inhibition, actives largely listed as inhibitors; hit rate 0.43% among 200,000; AID 1478, 2009;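 further: plate controls were neutral wells for no effect and buffer without enzyme for full effect; nearly all actives have a fitted effect of over 40% in size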
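Compounds were screened in titration against cruzain (1.5 nM) with 0.01% Triton X-100 to counter colloidal aggregation. Activity was the AMC fluorescence increase over 60 s after adding 2 uM Z-FR-AMC at pH 5.5.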
* hit, by the source's call; u = inconclusive. The call rests on the fitted dose curve; in most records, active means well fitted curve in the direction sought with a large enough effect; inconclusive means small, poorly fitted or top-dose-only effect, or another doubt; inactive means no such curve, though single readings can be large; an effect the other way counts as inactive or inconclusive. Potency means the concentration at half of the fitted maximal effect.

SMILES	Cruzain noTriton	Cruzain Triton
CCc1c(C)sc2c1CCN(C(=O)Nc1cc(C)ccc1OC)C2c1ccc(F)cc1 (configuration not stated)	u	0%
Cc1ccccc1NC(=O)/C(=C/c1ccccc1)c1ccccc1	-5%	-1%
CCCC(=O)Nc1nc(C)c(-c2csc(Nc3ccccc3OC)n2)s1	-23%	-2%
S=C(Nc1ccccc1)Nc1nc2ccccc2n1CCOc1ccc(Br)cc1	7.9µM*	3%
CCOC(=O)c1cc2c(=O)n3ccccc3nc2n(CC2CCCO2)c1=NC(=O)c1cc(C)cc(C)c1 (configuration not stated)	-5%	-2%
CN(C)NC(=S)Nc1ccc(Cl)cc1	17%	6%
COc1cc(CNc2cccc(F)c2)cc(Br)c1O	25µM*	-5%
O=C(COc1ccc2c(C(F)(F)F)cc(=O)oc2c1)NCc1cccs1	-15%	-1%
CC(C)(C)OC(=O)N[C@@H](Cc1ccccc1)c1nnc(S(=O)(=O)Cc2cccc(F)c2)o1	20µM*	13µM*
COc1ccccc1N(O)C1CC(=O)N(c2ccc(Br)cc2)C1=O (configuration not stated)	u	-8%
CCCc1cc(=O)oc2c(CN3CCN(C)CC3)c(O)c(Cl)cc12	u	32µM*
CC(=O)Nc1nc(C)c(-c2csc(Nc3cccc([N+](=O)[O-])c3)n2)s1	-18%	-7%
COc1ccc(-n2cnc3cc(C(=O)NCCC4=CCCCC4)ccc32)cc1	28%	-6%
CC(C)(C)C(=O)[C@@H]1[C@@H]2C(=O)N(C3CCCCC3)C(=O)[C@@H]2[C@H]2c3ccccc3C=CN12	u	2%
COc1ccccc1NC(=S)NC(=O)/C=C/c1ccco1	-29%	-21%
COc1cccc(C(=O)NC2=NCCS2)c1	-5%	0%
COc1ccc(-c2noc(-c3cccc(OC)c3OC)n2)cc1	11%	-8%
O=C1CC(c2ccccc2Cl)Cc2c1cnn2-c1nc2ccccc2s1 (configuration not stated)	13µM*	-4%
O=C(Nc1nnc(SCc2ccc(Cl)cc2)s1)c1ccco1	u	6%
O=c1oc2c(CN3CCOCC3)c(O)ccc2c2c1CCCC2	u	28µM*
Cn1c(=O)nc2n(Cc3ccccc3)c3ccccc3cc-2c1=O	-9%	u
COc1ccc(N=C2C(=Nc3ccc(OC)cc3)N(c3ccc(OC)cc3)C(=S)N2C(=O)c2ccc(OC)cc2)cc1	5µM*	-5%
CCOC(=O)c1c(Oc2ccc(C(=O)OC)cc2)nnc(-c2ccccc2)c1-c1ccccc1	-21%	-7%
COc1ccc2c(c1)c(=O)c(S(=O)(=O)c1ccc(C)cc1)cn2Cc1ccccc1C	-20%	-6%
Cc1cccc(NC(=O)COC(=O)CNC(=O)C2CCCCC2)c1	7.9µM*	7.1µM*
SMILES	Cruzain noTriton	Cruzain Triton
Cc1ccc(OCC(=O)Nc2ccc(O)c(C(=O)O)c2)cc1C	-8%	1%
CCc1cccc(NC(=O)C(Cc2ccccc2)NS(=O)(=O)c2cccs2)c1 (configuration not stated)	3%	-10%
O=C(O)c1cccc([As]=[As]c2cccc(C(=O)O)c2)c1 (configuration not stated)	13%	5%
CC(OC(=O)c1ccccc1Br)C(=O)Nc1nc(-c2cccc([N+](=O)[O-])c2)cs1 (configuration not stated)	u	0%
N=C(N)c1ccc(/C=C\c2ccc(C(=N)N)cc2)cc1	3.2µM*	-25%
O=C(Nc1nc(-c2ccccc2)cs1)c1cccnc1	-7%	3%
CCNc1sc(C(=O)c2cccs2)c(N)c1-c1nc2ccccc2s1	7.9µM*	3%
Cc1ccc(Nc2nc3ccccc3s2)cc1	8%	-10%
COc1cccc(NC(=O)CSc2nnc(COc3ccc4c(c3)CCCC4)o2)c1	14%	-1%
Cc1cccc(OCCCn2c(CCNC(=O)C(C)(C)C)nc3ccccc32)c1	u	-3%
CCc1ccc(CCC(=O)Nc2sc3c(c2C#N)CCCC3)o1	25µM*	-1%
CCCC(=O)NC(=S)Nc1ccccc1C(F)(F)F	12%	-2%
CC1(C)N=C(N)N=C(N)N1c1cccc(C(=O)Nc2ccc(S(=O)(=O)F)cc2)c1	3%	-2%
